SMN2 splice up – enhancers of SMN2 splice variant expression; 2.8% of 210,000 active; HEK293 SMN2-luciferase splicing reporter, luminescence, 30-36 h; AID 1458; Potency, µM (top dose mostly 46.1 µM), for the others: at the top dose activity change, positive = activation, hits mostly activators; further: % of control where 0% means no effect; nearly all actives have a fitted effect of over 55% in size
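qHTS luciferase splicing reporter: luminescence rises when SMN2 exon 7 is included in transfected HEK293 cells. Compound exposure lasted 30-36 h at 37C, with 4.5 mM final sodium butyrate as control, followed by a ONE-Glo read.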
NPC1 promoter act – activates the NPC1 promoter | Huh7 NPC1 promoter luciferase reporter, 24 h | Potency, µM (titrated, usually from 9.22 µM), for the others: at the top dose activation, usual class: activators | 2.4% of 320,000 active | AID 485313; further: % of control where 0% means no effect; nearly all actives have a fitted effect of over 60% in size
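Huh7 reporter cells (NPC1 promoter driving luciferase) are dosed with compound for 24 h at 37 °C, 5% CO2; luciferase detection reagent is then added and luminescence measured after 10 min at ambient temperature.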
FLuc modulator – inhibits or activates purified firefly luciferase, miR-21 counter-screen; P08659; purified FLuc, Km substrates, luminescence inhibition; Potency, µM (doses to about 57.5 µM), without a hit: top-dose activity change, negative = inhibition, hits mostly inhibitors; 6.9% of 360,000 active; AID 588342;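 further: plate controls were vehicle for no effect and reference inhibitor for full effect; nearly all actives have a fitted effect of over 55% in size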
Target sequence (P08659 whole entry, looked up): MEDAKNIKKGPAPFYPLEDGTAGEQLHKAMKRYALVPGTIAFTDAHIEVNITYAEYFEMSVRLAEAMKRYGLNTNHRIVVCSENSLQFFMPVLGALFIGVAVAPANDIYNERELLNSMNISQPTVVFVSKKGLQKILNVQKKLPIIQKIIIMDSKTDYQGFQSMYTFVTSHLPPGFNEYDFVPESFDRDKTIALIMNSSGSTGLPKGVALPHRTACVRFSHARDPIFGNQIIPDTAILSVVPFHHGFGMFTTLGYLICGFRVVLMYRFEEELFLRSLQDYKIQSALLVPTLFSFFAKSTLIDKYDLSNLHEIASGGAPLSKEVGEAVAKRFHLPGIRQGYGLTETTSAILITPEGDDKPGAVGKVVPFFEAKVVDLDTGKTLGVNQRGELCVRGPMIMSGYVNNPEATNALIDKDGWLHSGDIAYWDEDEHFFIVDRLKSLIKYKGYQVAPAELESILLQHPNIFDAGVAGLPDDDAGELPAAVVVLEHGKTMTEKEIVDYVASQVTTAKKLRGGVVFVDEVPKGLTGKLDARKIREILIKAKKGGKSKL
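Purified P. pyralis luciferase (10nM final) with 10uM D-luciferin and 10uM ATP (Km levels) in 50mM Tris acetate pH 7.5, 10mM Mg acetate, 0.01% Tween-20, 0.05% BSA; qHTS 6-point titration, ~60 µM downward; luminescence read.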
Rab9 promoter act – Rab9 promoter activation. Potency, µM (top dose mostly 9.22 µM), for inactives: at the top dose activation, negative = inhibition, most hits filed as activators. AID 485297. Huh7 Rab9 promoter-luciferase reporter, luminescence, 24 h. 2.8% of 320,000 active; further: % of control where 0% means no effect; nearly all actives have a fitted effect of over 60% in size
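Rab9 promoter-driven luciferase in stably transfected Huh7 cells; 1500 cells/well rested 2 h, exposed to compound in DMSO for 24 h at 37 °C, 5% CO2. Luminescence read 10 min after adding luciferase reagent at ambient temperature.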
ELG1 genotoxic – inducers of genotoxicity in HEK293T ELG1-luciferase cells. 1.3% of 330,000 active. AID 504466. HEK293T ELG1-luciferase reporter, luminescence, 16 h. Potency, µM (top dose mostly 46 µM), for inactives: at the top dose activity change, positive = activation, actives largely listed as activators; further: % of control where 0% means no effect; nearly all actives have a fitted effect of over 60% in size
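Reporter readout depends on ELG1 protein level, which increases with genetic stress. After 16 hr compound exposure at 37 °C, luciferase activity was quantified using ONE-Glo.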
Starred values were filed as active, the others as inactive. Only some compounds are listed: those with a hit (about 7.4% of all), similar ones and a draw of the others. The call rests on the fitted dose curve; in most records, active means well fitted curve in the direction sought with a large enough effect; inconclusive means small, poorly fitted or top-dose-only effect, or another doubt; inactive means no such curve, though single readings can be large; an effect the other way counts as inactive or inconclusive. Potency means the concentration at half of the fitted maximal effect.

For O=C(Nc1nnc(-c2ccccc2Cl)o1)c1ccco1 the results were SMN2 splice up inconclusive, NPC1 promoter act 20%, FLuc modulator 6µM*, Rab9 promoter act -4% and ELG1 genotoxic inconclusive.
Screening O=C(CCCOc1ccccc1)Nc1nc2ccccc2[nH]1 returned NPC1 promoter act inconclusive, FLuc modulator 11µM*, Rab9 promoter act inconclusive and ELG1 genotoxic inconclusive.
Screening CCc1ccc(OCC(=O)Nc2cccc3nsnc23)cc1 returned SMN2 splice up -3%, NPC1 promoter act -2%, FLuc modulator 17µM*, Rab9 promoter act -6% and ELG1 genotoxic 3%.
Screening N#Cc1ccc(NC(=O)Cn2cnc(S(=O)(=O)N3CCCC3)c2)cc1 returned NPC1 promoter act 0%, FLuc modulator 5%, Rab9 promoter act -6% and ELG1 genotoxic 0%.
For CCN(CCn1cccn1)C(=O)c1cc(COc2ccccc2SC)on1 the results were NPC1 promoter act 2µM*, FLuc modulator 8.5µM*, Rab9 promoter act 3.5µM* and ELG1 genotoxic inconclusive.
For Cc1cccc(C#Cc2ccccc2)n1 the results were SMN2 splice up 13µM*, NPC1 promoter act 5.8µM*, FLuc modulator 6µM*, Rab9 promoter act 5µM* and ELG1 genotoxic 8.2µM*.
`Cc1nn(Cc2c(F)c(F)c(F)c(F)c2F)c(C)c1NC(=O)c1cccc(COc2ccc(Cl)cc2)c1` gave SMN2 splice up 18µM*, NPC1 promoter act inconclusive, FLuc modulator 12µM*, Rab9 promoter act inconclusive and ELG1 genotoxic 13%.
For CC(CN1CCCCC1)OC(=O)c1ccc2c(c1)OCCO2 (centres undefined) the results were NPC1 promoter act 23%, FLuc modulator inconclusive, Rab9 promoter act 22% and ELG1 genotoxic inconclusive.
For CCn1c(CCNC(=O)c2cccs2)nnc1SCC(=O)Nc1ccc(Cl)cc1 the results were SMN2 splice up -22%, NPC1 promoter act 0%, FLuc modulator 17µM*, Rab9 promoter act -3% and ELG1 genotoxic 12%.
COc1cccc(C(=O)NC2CCCC2)c1 was read as SMN2 splice up 0%, NPC1 promoter act 2%, FLuc modulator -9%, Rab9 promoter act 21% and ELG1 genotoxic 5%.
CCc1ccc(Nc2nc3ccccc3nc2NS(=O)(=O)c2ccccc2)cc1 was read as SMN2 splice up -2% and FLuc modulator inconclusive.
c1ccc(CSc2nc3ccccc3[nH]2)cc1 was read as NPC1 promoter act 0.79µM*, FLuc modulator 3.4µM*, Rab9 promoter act 0.79µM* and ELG1 genotoxic inconclusive.
`O/N=C1\CCCc2ccccc21` gave NPC1 promoter act 5%, FLuc modulator 2%, Rab9 promoter act 11% and ELG1 genotoxic 0%.
For O=C(c1nc(-c2ccc(Cl)cc2)n2c1CCCCC2)N1CCN(c2ccc(F)cc2)CC1 the results were FLuc modulator 0%.
`O=C(N/C=C/c1ccccc1)c1ccccc1` gave NPC1 promoter act 1.1µM*, FLuc modulator 2.1µM*, Rab9 promoter act 1.3µM* and ELG1 genotoxic inconclusive.
`COc1ccc(S(=O)(=O)Nc2cc(-c3cn4ccc(C)cc4n3)ccc2C)cc1OC` gave SMN2 splice up 19% and FLuc modulator 15µM*.
`CN=c1scc(-c2ccccc2F)n1/N=C/c1ccc[nH]1` gave SMN2 splice up -110%, NPC1 promoter act -41%, FLuc modulator 0.027µM*, Rab9 promoter act -30% and ELG1 genotoxic -17%.
CCOc1ccccc1-c1nc(-c2ccncc2)no1 was read as SMN2 splice up -5% and FLuc modulator -19%.
O=C(NCCc1ccccc1)NC1CCCCC1 was read as SMN2 splice up 11µM*, NPC1 promoter act 1.1µM*, FLuc modulator 11µM*, Rab9 promoter act 0.56µM* and ELG1 genotoxic inconclusive.
`COc1ccc(Nc2nccc3c2nnn3C)cc1` gave SMN2 splice up inconclusive, NPC1 promoter act 1.3µM*, FLuc modulator 11µM*, Rab9 promoter act 2.2µM* and ELG1 genotoxic 5.8µM*.
O=C(O)c1cccc(COc2ccccc2Cl)c1 was read as SMN2 splice up 0.032µM*, NPC1 promoter act inconclusive, FLuc modulator 0.15µM* and Rab9 promoter act 0.89µM*.
`O=C(Nc1ccc2c(c1)oc1ccccc12)N1CCOCC1` gave SMN2 splice up inconclusive, NPC1 promoter act 3.5µM*, FLuc modulator 12µM*, Rab9 promoter act 3.5µM* and ELG1 genotoxic inconclusive.
For Cc1ccc([N+](=O)[O-])cc1S(=O)(=O)N1CCn2cccc2C1c1ccccc1F (centres undefined) the results were FLuc modulator -8%.
`C/C(=C\C(=O)c1ccccc1)Nc1ccc(O)cc1` gave NPC1 promoter act 2.5µM*, FLuc modulator 4.8µM*, Rab9 promoter act 3.5µM* and ELG1 genotoxic 6.5µM*.
For Cc1[nH]n(-c2nc(-c3cccc([N+](=O)[O-])c3)cs2)c(=O)c1C the results were SMN2 splice up 13µM*, NPC1 promoter act inconclusive, FLuc modulator 4.8µM*, Rab9 promoter act inconclusive and ELG1 genotoxic 16%.
Screening CN1CCN(c2ccc(NC(=O)CSc3ccccc3)cc2F)CC1 returned SMN2 splice up 11µM*, NPC1 promoter act 1.8µM*, FLuc modulator 11µM*, Rab9 promoter act 1.4µM* and ELG1 genotoxic 2.1µM*.
`CCn1c(O)c(C=Nc2ccccc2)sc1=S` gave NPC1 promoter act inconclusive, FLuc modulator 9.5µM*, Rab9 promoter act 2.8µM* and ELG1 genotoxic inconclusive.
Cc1ccc(C)c(OCC(=O)O/N=C(\N)c2cccc([N+](=O)[O-])c2)c1 was read as NPC1 promoter act 1%, FLuc modulator -4%, Rab9 promoter act 2% and ELG1 genotoxic 0%.
For O=C(Nc1ccc(N2CCOCC2)cc1)c1cn2ccccc2n1 the results were SMN2 splice up inconclusive, NPC1 promoter act inconclusive, FLuc modulator 1.7µM*, Rab9 promoter act inconclusive and ELG1 genotoxic 3%.
`CNC(=O)[C@H]1O[C@@H](n2cnc3c(N)ncnc32)[C@H](O)[C@H]1O` gave SMN2 splice up 5%.
COc1ccc(C2(c3ccc(OC)cc3)NC(=O)N(CC(=O)Nc3ccccc3)C2=O)cc1 was read as NPC1 promoter act 1%, FLuc modulator 2%, Rab9 promoter act -4% and ELG1 genotoxic -12%.

High-throughput results as filed in PubChem BioAssay.
